{"source": "PubChem BioAssay (NCATS)", "key": {"[1]": {"test": "NCATS anti-infectives library activity on HEK293 viability as a counter-qHTS vs the C. elegans viability qHTS (AID 1745854)", "conditions": "HEK293 viability counter-screen; series mostly up to 41.8 µM", "method_in_brief": "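Compounds were acoustically plated (several concentrations, 1:5, final up to 41.7 uM), then 1500 HEK293 cells added per well and incubated 24 hr at 37C, 5% CO2. CellTiter-Glo was added and luminescence read after 10 min.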"}, "[2]": {"test": "NCATS anti-infectives library activity on the primary C. elegans qHTS viability assay (AID 1745855; calls by dose curve)", "conditions": "C. elegans worm area imaging, day 7; series mostly up to 41.8 µM", "method_in_brief": "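Viability read-out is GFP fluorescence of PE254-GFP-FLuc C. elegans, measured by laser cytometry (488 nm) at day 0, 3 and 7. Ten L1 worms per well were incubated 7 days at 21 °C with compounds and bacterial capsules in S medium.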"}, "[3]": {"test": "Viability counterscreen for antagonist of constitutive androstane receptor (CAR) against the NCATS DSHEA and TCM libraries (AID 1794837);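 note: compound exposure lasted 24 h before viability reading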", "conditions": "CAR reporter cell line viability counterscreen, qHTS; series mostly up to 40 µM", "method_in_brief": "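HepG2-CYP2B6-hCAR cells, 2,500/well, were exposed 24 hr at 37C to substances together with 48 uM CITCO (final). Viability was read as CellTiter-Fluor fluorescence (Ex/Em 405/540 nm) after 1 hr.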"}, "[4]": {"test": "Viability counterscreen for agonist of constitutive androstane receptor (CAR) against the NCATS DSHEA and TCM libraries (AID 1794838)", "conditions": "HepG2 cell viability counterscreen, CAR agonist assay, co-treated with 0.75 µM CAR antagonist; series mostly up to 40 µM", "method_in_brief": "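HepG2-CYP2B6-hCAR cells (2,500/well) treated 24 h at 37C with compounds plus 0.75 uM PK11195; viability read by CellTiter-Fluor fluorescence, Ex/Em 405/540 nm.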"}, "[5]": {"target": "Nuclear receptor subfamily 1 group I member 3 (Homo sapiens) (UniProt Q14994)", "sequence (Q14994 whole entry, looked up)": "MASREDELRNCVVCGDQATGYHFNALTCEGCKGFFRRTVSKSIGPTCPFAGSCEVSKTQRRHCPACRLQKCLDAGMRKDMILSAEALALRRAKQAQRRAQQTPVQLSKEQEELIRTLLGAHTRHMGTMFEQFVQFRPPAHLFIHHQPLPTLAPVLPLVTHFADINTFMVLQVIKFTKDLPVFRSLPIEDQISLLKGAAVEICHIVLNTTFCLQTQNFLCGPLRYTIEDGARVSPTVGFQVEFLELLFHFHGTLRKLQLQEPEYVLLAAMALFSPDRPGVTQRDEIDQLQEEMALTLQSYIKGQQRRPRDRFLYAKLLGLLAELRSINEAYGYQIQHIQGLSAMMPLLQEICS", "test": "Primary qHTS for agonist of constitutive androstane receptor (CAR) against the NCATS DSHEA and TCM libraries (AID 1794839)", "conditions": "CAR agonist reporter cells, qHTS luminescence, CAR antagonist co-added at 0.75 µM; series mostly up to 40 µM", "method_in_brief": "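HepG2-CYP2B6-hCAR cells, 2,500/well, attached 5 h, then dosed with 0.75 µM PK11195 (final) for 24 h at 37 °C. Luciferase luminescence read (ONE-Glo); CellTiter-Fluor viability (Ex/Em 405/540 nm) in same wells; CITCO positive control.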"}, "[6]": {"test": "HepG2 viability counterscreen (readout 2: ATP content) against the NCATS DSHEA and TCM libraries (AID 1794840)", "conditions": "ATP content luminescence; series mostly up to 27.3 µM", "method_in_brief": "(§1)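 HepG2 cells, 1,000/well, attached ~4 h, then exposed ~24 h at 37C to substances. Protease activity read by fluorescence of 25 uM GF-AFC (Ex/Em 380/510 nm) after 30 min; ATP then by CellTiter-Glo luminescence.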"}, "[7]": {"test": "HepG2 viability counterscreen (readout 1: protease activity) against the NCATS DSHEA and TCM libraries (AID 1794841)", "conditions": "qHTS concentration series; series mostly up to 27.3 µM", "method_in_brief": "as §1"}, "[8]": {"target": "Rap guanine nucleotide exchange factor 4 (Homo sapiens) (UniProt Q8WZA2)", "sequence (Q8WZA2 whole entry, looked up)": "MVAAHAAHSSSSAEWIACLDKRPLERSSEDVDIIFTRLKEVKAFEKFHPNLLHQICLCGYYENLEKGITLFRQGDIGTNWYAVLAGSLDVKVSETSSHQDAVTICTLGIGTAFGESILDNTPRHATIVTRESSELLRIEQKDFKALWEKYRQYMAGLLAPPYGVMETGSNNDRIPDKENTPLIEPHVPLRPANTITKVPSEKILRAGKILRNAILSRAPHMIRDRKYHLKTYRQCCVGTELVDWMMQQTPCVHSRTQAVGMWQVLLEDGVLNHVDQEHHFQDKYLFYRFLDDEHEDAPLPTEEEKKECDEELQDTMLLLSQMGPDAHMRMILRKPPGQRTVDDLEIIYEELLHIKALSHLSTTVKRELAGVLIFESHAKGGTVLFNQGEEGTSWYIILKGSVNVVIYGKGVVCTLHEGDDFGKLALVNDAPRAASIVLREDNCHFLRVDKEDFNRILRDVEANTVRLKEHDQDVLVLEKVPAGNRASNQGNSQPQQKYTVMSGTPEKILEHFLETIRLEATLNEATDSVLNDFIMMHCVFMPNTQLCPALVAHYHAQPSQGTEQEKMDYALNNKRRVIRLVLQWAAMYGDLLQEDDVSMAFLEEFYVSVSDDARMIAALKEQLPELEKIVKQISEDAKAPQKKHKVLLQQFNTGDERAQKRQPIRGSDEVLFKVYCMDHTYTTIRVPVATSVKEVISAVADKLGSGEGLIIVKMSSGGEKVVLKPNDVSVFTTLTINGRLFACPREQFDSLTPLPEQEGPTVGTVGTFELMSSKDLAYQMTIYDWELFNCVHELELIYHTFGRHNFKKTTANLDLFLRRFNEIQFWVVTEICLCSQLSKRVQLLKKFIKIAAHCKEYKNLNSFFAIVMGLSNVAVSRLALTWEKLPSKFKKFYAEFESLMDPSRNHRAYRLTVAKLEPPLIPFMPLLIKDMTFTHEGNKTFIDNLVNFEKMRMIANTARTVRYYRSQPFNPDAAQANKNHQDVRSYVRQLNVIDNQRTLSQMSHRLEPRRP", "test": "Confirmatory qHTS for antagonist of cAMP-regulated guanine nucleotide exchange factor 4 (EPAC2) (AID 1645885)", "conditions": "EPAC2 Rap1B-BODIPY-GDP exchange fluorescence, biochemical; series mostly up to 114 µM"}}, "note": "Inconclusive results are not listed. Where a call stands in place of a potency, no number is given. Calls of active or inactive are those of the source. Unless noted, calls come from the whole dose curve; as a rule, active = well fitted curve in the direction sought with a large enough effect; inconclusive = small, poorly fitted or top-dose-only effect, or another doubt; inactive = no such curve, though single readings can be large; an effect the other way counts as inactive or inconclusive."}
{"molecule": "CNC(=O)[C@H](Cc1c[nH]c2ccccc12)NC(=O)[C@@H](CC(=O)NO)CC(C)C", "values": [{"measurement": "outcome", "setting": "[1]", "result": "inactive"}, {"measurement": "Potency", "setting": "[2]", "result": "inactive"}]}
{"molecule": "CC(=O)N=c1sc(S(N)(=O)=O)nn1C", "values": [{"measurement": "outcome", "setting": "[1]", "result": "inactive"}]}
{"molecule": "Nc1nc(=O)n([C@@H]2CS[C@H](CO)O2)cc1F", "values": [{"measurement": "outcome", "setting": "[1]", "result": "inactive"}]}
{"molecule": "C=C1[C@H](CO)[C@@H](O)C[C@@H]1n1cnc2c(=O)[nH]c(N)nc21", "values": [{"measurement": "outcome", "setting": "[1]", "result": "inactive"}]}
{"molecule": "CC/C=C\\C/C=C\\C/C=C\\CCCCCCCC(=O)O", "values": [{"measurement": "outcome", "setting": "[3]", "result": "inactive"}, {"measurement": "outcome", "setting": "[4]", "result": "inactive"}, {"measurement": "Potency", "setting": "[5]", "result": "inactive"}, {"measurement": "outcome", "setting": "[6]", "result": "inactive"}, {"measurement": "outcome", "setting": "[7]", "result": "inactive"}]}
{"molecule": "COc1ccc(/C=C/C(=O)O)cc1", "values": [{"measurement": "Potency", "setting": "[8]", "result": "inactive"}]}
